For 10 molecules, Potency, max response and outcome results are on record in PubChem BioAssay (NCATS).

In one test the test system is CRL-7250. In words: Cytotoxic Profiling of Annotated Libraries Using Quantitative High-Throughput Screening (AID 1296008). Further: potency means the concentration at half of the fitted maximal effect. On max response: on the % scale 0 is the no-effect control and ±100 the full control effect. The following applies: Five cell lines viability, CellTiter-Glo ATP luminescence, 48-72 h; max response: active compounds read low. An outline of the steps:
(§1)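 Compounds were pin-transferred onto cells and incubated 48 or 72 hr at 37 degree Celsius, 95% humidity. CellTiter-Glo was added, plates sat 10 min at room temperature, then ATP-coupled luminescence was imaged as the viability read-out.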

The test system of the next test is HEK293. The test is described as above. Particulars: Five cell lines viability, CellTiter-Glo ATP luminescence, 48-72 h; max response: active compounds read low. An outline of the steps:
as §1

In another test the test system is NIH3T3. The test is described as above. Particulars: Five cell lines viability, CellTiter-Glo ATP luminescence, 48-72 h; max response: active compounds read low. In a few lines:
as §1
Background: In ATP-based viability assays light output follows the ATP content of the culture.

Test [1] has as its system HaCat. Described as above. The following applies: Five cell lines viability, CellTiter-Glo ATP luminescence, 48-72 h; max response: active compounds read low. An outline of the steps:
as §1

Test [2] concerns HACAT. In words: qHTS assay to identify novel small-molecules to repurpose for Merkel cell carcinoma treatment (AID 1296009). Particulars: MCC and control cell lines, CellTiter-Glo viability, 72 h; at 44.8 µM (top of the series) unless noted. In a few lines: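 Viability readout: ATP luminescence (CellTiter-Glo) after 72 hr drug exposure at 37 degree celsius. Dose-response format was 8 points for NPC and 11 points for MIPE; data normalized to in-plate controls.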
For orientation: In qHTS, concentration-response curves come from the screen itself.

A further test concerns KB-3-1. In words: Cytotoxic Profiling of Annotated Libraries Using Quantitative High-Throughput Screening (AID 1296008). Further: potency means the concentration at half of the fitted maximal effect. On max response: on the % scale 0 is the no-effect control and ±100 the full control effect. Particulars: Five cell lines viability, CellTiter-Glo ATP luminescence, 48-72 h; max response: active compounds read low. In a few lines:
as §1

Structures are written as SMILES. Results filed as inconclusive are left out. Unmarked numbers belong to inactive results. Active and inactive are the calls of the source. The call rests on the fitted dose curve; in most records, active means well fitted inhibition curve with a large enough effect; inconclusive means small, poorly fitted or top-dose-only effect; inactive means flat fitted curve, though single readings scatter.
Further: nearly all actives have a fitted effect of over 60% in size.

With `Cc1nc(C#Cc2ccnc(Cl)c2)c(C)n1-c1ccc(F)cc1`, the Potency in the test on CRL-7250 is 18.4 µM (active); in the test on HEK293 it was 7.31 µM (active). Moreover, the max response in the test with NIH3T3 was -10.7%.
On to `N#Cc1ccc(O[C@@H]2c3ccccc3C[C@H]2N2CCC[C@@H](N)C2)c(Cl)c1`, for which, in the test with CRL-7250, the max response was -27.9%. The Potency in the test with HEK293 was 20.6 µM (active). Also, the call with HaCat [1] and in the test on HACAT [2] was inactive.
`CC1CCC/C=C/C(=O)c2c(O)cc(O)cc2CC(=O)O1` (configuration not stated): the Potency was 7.31 µM (active) in the test on CRL-7250, 4.11 µM (active) with HEK293 and 14.6 µM (active) in the test on NIH3T3.
Regarding `CCC(CC)C(=O)OC12C(OC(=O)C(C)C)C(C)C3(O)C(C=C(CO)CC4(O)C(=O)C(C)=CC43)C1C2(C)C` (configuration not stated), the values for the max response with CRL-7250 and with HEK293 were 0.624% and -5.82%, respectively. Besides, the call in the test on HaCat [1] and in the test on NIH3T3 was inactive. Further, the outcome in the test on HACAT [2] was “inactive [at 17.4 µM]”.
Consider `Cc1[nH]c2ccc(F)cc2c1-c1nc2c3cccnc3c3ncccc3c2[nH]1`, for which the Potency in the test on CRL-7250 is 3.66 µM (active); in the test on HEK293 it was 4.61 µM (active); in the test with NIH3T3 it was 14.6 µM (active).
Consider `COc1cc(C(N)=O)nc(-c2ccccn2)c1O`, for which the max response with CRL-7250 is -12.9%; in the test with HEK293, -3.89%; in the test on NIH3T3 it was -4.41%.
Regarding `CN1CCN(c2ccc(OC(F)(F)F)c(Nc3ncc4c(n3)-c3c(c(C(N)=O)nn3CCO)CC4)c2)CC1`, the max response in the test on CRL-7250 was -11.3%. In addition, the Potency in the test on HaCat [1] is 0.259 µM (active); in the test with KB-3-1, 0.0366 µM (active).
Take `Cc1cnn(-c2ccccc2)c1NC(=O)COCc1ccccc1`: the max response in the test with CRL-7250 was -16.8%; in the test on HaCat [1] it was 3.62%.
Consider `C=C1CC2OC(=O)C(=C)C2C(OC(=O)/C(C)=C\C)CC2(C)OC1=CC2=O` (configuration not stated), for which the figures for the Potency in the test with CRL-7250, in the test on HEK293 and with NIH3T3 were 14.3 µM (active), 2.86 µM (active) and 12.8 µM (active), respectively.
Take `C=C1C(=O)O[C@H]2C3=C(C)CCC[C@]3(C)C(=O)C[C@@H]12`: the Potency in the test on CRL-7250 was 18.4 µM (active); with HEK293, 5.8 µM (active); with NIH3T3, 16.4 µM (active).
